Whole data set: some 9,900 sequences, median “r (bound/input frequency ratio)” near 0.7, cut for the highest 2% near 6.5. Many of the other results were omitted from the sample, so the highest values are more common in it than they were.
B1: ENSMUSG00000061578.853|Ksr2 (ssRNA)
RNA: GGGAGUUCUACAGUCCGACGAUCGCUUCGAUAUCCGCAUGCUAAAGCAAAGAGCAAUACAGGAAAAGGUCAGGGGUGAGAUGUGUCAUUGCCACUUCCUCCAGCUAGGACCUUUGAGCAUCACAUUGUGAAGCCAUCCAGGGACUUGGGGGUUAGGUCAGAGGUAUCAAUACAUCUCCGGAAACAUCGUCACAGAUACCUAGAGGUACUUCAUUGAUCCCUUGAAAAGCAUGUCUUAAUUCUGUUAAGAUGUCAAUCAAGAUUACACAUCUCACUGCUUCACAGGCCAUCAGGGCCCCAUUCUCUCUUGCGGUCGCACUAGUGUGGAAUUCUCGGGUGUCAAGG
B2: ENSMUSG00000022095.197|Fam160b2 (ssRNA)
RNA: GGGAGUUCUACAGUCCGACGAUCGCUUCGAUAUCCGCAUGCUAUUCCUUUUCCUGCCCAUGCCACCUCUCGAAGCCGGGCACAGGUUGCCAGGAGGUGACAUGAAAGAGGAGGAAACUCCAUGACCUCUACAUCCCCCGCAGUCCUCCCAGCGGGGGAGGACUUCUCUGCUGCUCCGAAGAACAUCAUGCACUCCUGUGUGUGUGUGUGAGUGUGUGUGUGUGUGUGUGUGUGUGUGUGUGUGUAUGUGUGUGUAUAUGUGUGUGUGUGUGUGUAUGUGUGUGUGUGUGUGUGAGUGAGUGUGCUCUUGCGGUCGCACUAGUGUGGAAUUCUCGGGUGUCAAGG
B3: ENSMUSG00000022095.195|Fam160b2 (ssRNA)
RNA: GGGAGUUCUACAGUCCGACGAUCGCUUCGAUAUCCGCAUGCUAAGCCCCUUUUGCUUCCUUUUCCUGCCCAUGCCACCUCUCGAAGCCGGGCACAGGUUGCCAGGAGGUGACAUGAAAGAGGAGGAAACUCCAUGACCUCUACAUCCCCCGCAGUCCUCCCAGCGGGGGAGGACUUCUCUGCUGCUCCGAAGAACAUCAUGCACUCCUGUGUGUGUGUGUGAGUGUGUGUGUGUGUGUGUGUGUGUGUGUGUGUGUAUGUGUGUGUAUAUGUGUGUGUGUGUGUGUAUGUGUGUGUGUGUGUGCUCUUGCGGUCGCACUAGUGUGGAAUUCUCGGGUGUCAAGG
B4: ENSMUSG00000022095.185|Fam160b2|225:238;240:260 (ssRNA)
RNA: GGGAGUUCUACAGUCCGACGAUCGCUUCGAUAUCCGCAUGCUAUUACCUCACAACAGGCCUGCAGUUGUUGGCUUCCCUCCUGGGCAAGGAGGAGCAGGCCAGAGCCCCUUUUGCUUCCUUUUCCUGCCCAUGCCACCUCUCGAAGCCGGGCACAGGUUGCCAGGAGGUGACAUGAAAGAGGAGGAAACUCCAUGACCUCUACAUCCCCCGCAGUCCUCCCAGCGGGGGAGGACUUCUCUGCUGCUCCGAAGAACAUCAUGCACUCCACACACACACACACACACACACACACACACACACACCUCUUGCGGUCGCACUAGUGUGGAAUUCUCGGGUGUCAAGG
B5: ENSMUSG00000022095.181|Fam160b2 (ssRNA)
RNA: GGGAGUUCUACAGUCCGACGAUCGCUUCGAUAUCCGCAUGCUAAGAGCACUCGGGCGGCGCCAGGCAUUACCUCACAACAGGCCUGCAGUUGUUGGCUUCCCUCCUGGGCAAGGAGGAGCAGGCCAGAGCCCCUUUUGCUUCCUUUUCCUGCCCAUGCCACCUCUCGAAGCCGGGCACAGGUUGCCAGGAGGUGACAUGAAAGAGGAGGAAACUCCAUGACCUCUACAUCCCCCGCAGUCCUCCCAGCGGGGGAGGACUUCUCUGCUGCUCCGAAGAACAUCAUGCACUCCUGUGUGUGUGUGCUCUUGCGGUCGCACUAGUGUGGAAUUCUCGGGUGUCAAGG
B6: ENSMUSG00000022095.196|Fam160b2 (ssRNA)
RNA: GGGAGUUCUACAGUCCGACGAUCGCUUCGAUAUCCGCAUGCUAUUUUGCUUCCUUUUCCUGCCCAUGCCACCUCUCGAAGCCGGGCACAGGUUGCCAGGAGGUGACAUGAAAGAGGAGGAAACUCCAUGACCUCUACAUCCCCCGCAGUCCUCCCAGCGGGGGAGGACUUCUCUGCUGCUCCGAAGAACAUCAUGCACUCCUGUGUGUGUGUGUGAGUGUGUGUGUGUGUGUGUGUGUGUGUGUGUGUGUAUGUGUGUGUAUAUGUGUGUGUGUGUGUGUAUGUGUGUGUGUGUGUGUGAGUGCUCUUGCGGUCGCACUAGUGUGGAAUUCUCGGGUGUCAAGG
B7: ENSMUSG00000022095.198|Fam160b2 (ssRNA)
RNA: GGGAGUUCUACAGUCCGACGAUCGCUUCGAUAUCCGCAUGCUAUUCCUGCCCAUGCCACCUCUCGAAGCCGGGCACAGGUUGCCAGGAGGUGACAUGAAAGAGGAGGAAACUCCAUGACCUCUACAUCCCCCGCAGUCCUCCCAGCGGGGGAGGACUUCUCUGCUGCUCCGAAGAACAUCAUGCACUCCUGUGUGUGUGUGUGAGUGUGUGUGUGUGUGUGUGUGUGUGUGUGUGUGUAUGUGUGUGUAUAUGUGUGUGUGUGUGUGUAUGUGUGUGUGUGUGUGUGAGUGAGUGUGUGUGUGCUCUUGCGGUCGCACUAGUGUGGAAUUCUCGGGUGUCAAGG
B8: ENSMUSG00000022095.187|Fam160b2|213:226;228:260 (ssRNA)
RNA: GGGAGUUCUACAGUCCGACGAUCGCUUCGAUAUCCGCAUGCUAAGGCCUGCAGUUGUUGGCUUCCCUCCUGGGCAAGGAGGAGCAGGCCAGAGCCCCUUUUGCUUCCUUUUCCUGCCCAUGCCACCUCUCGAAGCCGGGCACAGGUUGCCAGGAGGUGACAUGAAAGAGGAGGAAACUCCAUGACCUCUACAUCCCCCGCAGUCCUCCCAGCGGGGGAGGACUUCUCUGCUGCUCCGAAGAACAUCAUGCACUCCACACACACACACACACACACACACACACACACACACACACACACACACCUCUUGCGGUCGCACUAGUGUGGAAUUCUCGGGUGUCAAGG
B9: ENSMUSG00000058297.304|Spock2|17:22 (ssRNA)
RNA: GGGAGUUCUACAGUCCGACGAUCGCUUCGAUAUCCGCAUGCUAAGUGAGGGCAGCCCCCACACACGUGGAAGAGGCUGGGCAGCUAGCUACUGGGGACCUUGUGCUGAGGCUUCCAGGACAAAGCCCCAGUCUGGCUCUCCCCCAGCCUCUCAGGGGCACUGGCUGGUCACAUCCACUGAGUAUUGAUCGGUUGGACUUUAGGGAAGAGCCUCCUCCUUCCCAUUCCUUUCUGCCACCCUGGAAUGGCCACCUUAAUCGUCAUCUCCUCGGGGGGAAUACGGAAAUGUCACCAAGCUCCAUAACUCUUGCGGUCGCACUAGUGUGGAAUUCUCGGGUGUCAAGG
B10: ENSMUSG00000090935.612|Synj2bp (ssRNA)
RNA: GGGAGUUCUACAGUCCGACGAUCGCUUCGAUAUCCGCAUGCUAUUUUCUGUGUGGGUGAUUUCAUUUAAUUAAUUGGACAGUCUAGCCACAGGCAACAAAUAGAAAUAGUAUUUGUAAUUAUAGUCUAUGCCAGGGACUGUCUUAAACUGAUUAGUAACACUAUGACUUACCCUGAGAUCUAAGUAUUGCUAUAAAGAGACUGAAGAGGAGAGAAUAAAGUAUUUUCCUAGGACUACAUAGUUGGUAAAAGAGAAUCAUGAUUUAAACUCUGGACUAUGGAUGGCAGUAUCAGUAAUAUUCCCCUCUUGCGGUCGCACUAGUGUGGAAUUCUCGGGUGUCAAGG
B11: ENSMUSG00000061578.450|Ksr2 (ssRNA)
RNA: GGGAGUUCUACAGUCCGACGAUCGCUUCGAUAUCCGCAUGCUACUUCUAACCUUGUACUGGGACAUCAUCUAUGUCCCCAUCCCCAGAGCUGAAUUAGAGACACCAAGUAGCCUCUUGGGUUGUUUUGUGGGGUGUUCCCCUUGCUGGUCAAAGGAGUGGAAAGCCACCUUGCUGUAAAUGCUCUUGUUUUCUGUAGCAAUCUUGAACUCUUUUUUUUUUUUGUUCGUUUGUUUGUUUGUUUGUUUGUUUGUUUUUUCAAGACAGGGUUUUUCUGUAUAGCCCUGGCUGUCCUGGAACUCAUUCUCUUGCGGUCGCACUAGUGUGGAAUUCUCGGGUGUCAAGG
B12: ENSMUSG00000043670.112|Diras1 (ssRNA)
RNA: GGGAGUUCUACAGUCCGACGAUCGCUUCGAUAUCCGCAUGCUACCGUGACCUCUGACCUGUGGCCUUCCCUGGGUCCAGAACACCCCUGUCCUCUCCUGUCUGCACACCAGGGUGGAUGGGCCCGAGGGCUGGGCCUCAGGCACCAGGCAAUAAACACAGGGCCUGCAGCAAUGCCCUGGCCACCCCGAGUACCACCUCUGGAAUAGCAGACGCCCACAGCACAAGCCCAGGACUGUCCCUUCAGGGGAGGCACACUGGAACCCUGAACUUGGAGUGUGGAGUGGCUGCCUGGACACUGCCCACUCUUGCGGUCGCACUAGUGUGGAAUUCUCGGGUGUCAAGG
B13: ENSMUSG00000090935.544|Synj2bp (ssRNA)
RNA: GGGAGUUCUACAGUCCGACGAUCGCUUCGAUAUCCGCAUGCUAUUGUUGAUCUAAAUAAAAAAUAUCAUUGGUAGAAGUUUUACUUUGGUUGAUAAGGAUUCUGAUAACAUUUGGGUCUCCUUAGGAAAGAAACACUUAACUAAAACAUUUAAGUUUUAGGCAAAUACUGUAAUAUUUCACUCUUAGUUAUAUGAAAACUAAAUGAGAUGUUGAGAAUCUAUAUAGAUUAUUCAAAUUUUAUGUUUCUUAUAGACUGACUCAAAUAUUCCUACCACCUUAAAAUUAUAUAUGAUGCACCUACCCUCUUGCGGUCGCACUAGUGUGGAAUUCUCGGGUGUCAAGG

molecular target: TDP-43 (Homo sapiens, UniProt Q13148 1-414); assay: RNA Bind-n-Seq with designed 260-mer pool; 25 mM Tris-HCl, 150 mM KCl, 3 mM MgCl2, BSA (printed 500 mg/mL), 20 units/mL SUPERase IN; pH not stated; 500 nM RNA pool, 1 h, 4 C; TDP-43 5, 50, 500 nM; high values mean tight binding; settings: protein: recombinant; tags: SBP (GST cleaved off with PreScission; pGEX-GST-SBP)
Outline: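 Binding (R) is the ratio of each oligo's mapped-read-normalized abundance in the bound fraction to its abundance in the input. To obtain it, SBP-tagged recombinant TDP-43 (5, 50 or 500 nM) on streptavidin beads was incubated with 500 nM of an in vitro-transcribed 260-nt 3′ UTR oligo pool for 1 h at 4 °C in 25 mM Tris-HCl, 150 mM KCl, 3 mM MgCl2, BSA and SUPERase IN. The RNA retained after washing was released with biotin, then reverse transcribed, amplified by PCR and sequenced.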

Chain of TDP-43 (Q13148 whole entry): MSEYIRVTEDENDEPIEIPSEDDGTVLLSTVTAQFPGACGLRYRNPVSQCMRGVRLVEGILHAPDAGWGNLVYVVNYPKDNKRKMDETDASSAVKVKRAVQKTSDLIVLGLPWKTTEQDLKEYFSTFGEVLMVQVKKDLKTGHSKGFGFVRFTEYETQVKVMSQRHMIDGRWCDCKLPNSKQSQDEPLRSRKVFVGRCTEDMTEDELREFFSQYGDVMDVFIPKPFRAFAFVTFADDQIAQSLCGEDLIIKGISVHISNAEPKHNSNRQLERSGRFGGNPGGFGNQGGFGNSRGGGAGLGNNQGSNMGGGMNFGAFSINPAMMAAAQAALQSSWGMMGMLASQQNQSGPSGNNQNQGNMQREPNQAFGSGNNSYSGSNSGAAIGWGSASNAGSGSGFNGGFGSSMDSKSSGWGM

| Binder | binding signal |
| --- | --- |
| B1 | 0.223 R (bound/input frequency ratio) |
| B2 | 6.5 R (bound/input frequency ratio) |
| B3 | 9.34 R (bound/input frequency ratio) |
| B4 | 2.7 R (bound/input frequency ratio) |
| B5 | 0.283 R (bound/input frequency ratio) |
| B6 | 6.8 R (bound/input frequency ratio) |
| B7 | 10 R (bound/input frequency ratio) |
| B8 | 1.89 R (bound/input frequency ratio) |
| B9 | 0.535 R (bound/input frequency ratio) |
| B10 | 0.0897 R (bound/input frequency ratio) |
| B11 | 2.73 R (bound/input frequency ratio) |
| B12 | 0.898 R (bound/input frequency ratio) |
| B13 | 0.0172 R (bound/input frequency ratio) |
